Growth data for 36 compounds are collected here from PubChem BioAssay (NCI).

Compounds without any hit were thinned out: in the full panel of roughly 83,000, 20% have a hit.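 The test compound was applied at a single concentration to cells in 96-well plates for 48 hours, and percent growth was recorded.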 Activity calls are given as the source filed them. The calls were made as follows: active = growth percent below 10; inactive = the rest.

In the first assay the test system is SK-MEL-5 melanoma. The assay can be described thus: NCI-60 one-dose screen, 48 h (100 = growth as untreated, 0 = no growth, -100 = all killed). The settings on record: 10 µM unless noted.
For `CCc1cc2c(cc1Cl)nc1c(=O)[nH]c(=O)nc-1n2CCOCC(C)C`, the growth is 34.4% (inactive). The same measure, in the same setting: for `COc1cc(C(=O)c2cc(C(C)=O)c3cccc(C)n23)cc(OC)c1OC` the value was 33.3% (inactive); for `Nc1ncc(-c2ccc3ncnc(NCc4ccccc4)c3c2)cn1`, 48.6% (inactive). The same measure, in the same setting: the value for `COc1ccc2c(c1)c(-c1nn3cc(-c4ccncc4)nc3s1)cn2C` was 86.3% (inactive).

The next assay deals with UACC-62 melanoma. The description is as above. Particulars: 10 µM unless noted.
Consider `C#C[C@]1(O)CC[C@H]2[C@@H]3CC=C4c5sc(N(C)c6ccccc6)nc5CC[C@]4(C)[C@H]3CC[C@@]21C`, for which the growth was 77% (inactive). Still for that read-out and setting: the value for `CC(=O)c1c([Si](C)(C)C)c2cc(C#N)ccn2c1C(=O)c1ccc(Br)cc1` was 74.9% (inactive); that for `O=C(CSc1nc2ccccc2c(=O)n1-c1ccc(Cl)c(Cl)c1)Nc1ccc(S(=O)(=O)Nc2ccc(Cl)nn2)cc1` was 85% (inactive); that for `C#CCN(C)CCCOc1ccc(NCc2ccc(/C=C/C(=O)NO)cc2)cc1Cl` was -53.7% (active).

Regarding `O=C(NNc1nc2cc(F)cc(F)c2n2cccc12)c1cccnn1`, the growth was 9.53% (active). With `COc1ccc(/C(=N\NC(N)=S)c2ccc(Cl)cc2)cc1OC`, the growth was 18.9% (inactive).

On to `COc1ccc(-c2c(C(N)=O)c(N)n(Cc3nc4ccccc4[nH]3)c(=O)c2C#N)c(OC)c1`, for which the growth was 91.6% (inactive). On the same count and under the same terms, for `Cc1cc(Br)ccc1-n1cc(C#N)c(N)c1C(=O)c1ccc(Br)cc1` the value was 94.3% (inactive). Still for that read-out and setting: for `CN1CCN(Cc2ccc(NC(=O)c3cncc(C#Cc4cnc(N)nc4)c3)cc2C(F)(F)F)CC1` the value was -0.0134% (active). As to `CCOC(=O)c1c(NC(=O)c2ccc(C(F)(F)F)cc2)sc2c3c(ccc12)OCN(C)C3`, the growth is 88% (inactive). On to `O=C1CSC(c2cn(-c3ccccc3)nc2-c2ccc(Cl)cc2)N1c1ccccc1` (stereo unspecified), for which the growth was 99% (inactive).

`COc1ccc(-c2c3c(cn2Cc2cccc(OC)c2)-c2oncc2CCC3)cc1`: the growth is 79.3% (inactive). Same read-out and setting: for `C#C[C@]1(O)CC[C@H]2[C@@H]3CC=C4c5sc(Nc6ccc(C)cn6)nc5CC[C@]4(C)[C@H]3CC[C@@]21C` the value was -24.8% (active).

Consider `CCCCCCOC(=O)c1cc(-c2ccc(F)cc2)nc2ccccc12`, for which the growth was 79% (inactive). Same read-out and setting: for `CN1CCN(c2ccc(Nc3nc(NCCNS(=O)(=O)c4ccccc4)c4sccc4n3)cc2)CC1` the value was 96.4% (inactive); for `CN1CCN(Cc2ccc(NC(=O)c3cncc(C#Cc4cnc5ccc(O[C@@H]6CCOC6)nn45)c3)cc2C(F)(F)F)CC1`, -76.3% (active). Still for that read-out and setting: for `CC(C)(C)Nc1nc2c(OCCc3ccccc3)cccn2c1-c1ccc([N+](=O)[O-])cc1` the value was 57.5% (inactive); for `N#Cc1c(-c2cccs2)cc(-c2cnccn2)nc1SCC(=O)N/N=C/c1ccc(Cl)cc1`, 91.3% (inactive).

Consider `CN(C)CCCOc1ccc(C(=C(c2ccccc2)C2CCCC2)c2ccc(OCCCN(C)C)cc2)cc1`, for which the growth was -91.6% (active). Still for that read-out and setting: for `N#Cc1nc(-c2ccc(Cl)cc2)oc1N1CCC(S(=O)(=O)N2CCOCC2)CC1` the value was 94.1% (inactive); for `CC(=O)C1=C(C)NC(NNc2ccccc2)=NC1c1ccc([N+](=O)[O-])cc1` (stereo unspecified), 52.8% (inactive); for `COC(=O)c1ccc(NC2=C(Cl)C(=O)C(C)=C(C)C2=O)cc1`, 5.89% (active). The same measure, in the same setting: the value for `C=C(C=O)[C@@H]1CC[C@]2(C(=O)O)CC[C@]3(C)C(CC[C@@H]4[C@@](C)(CCC#N)[C@H](C(=C)C=O)CC[C@]43C)[C@@H]12` (stereo partly specified) was 30.9% (inactive).

On to `CCOC(=O)C1=C(C)NC(C)=C(C(=O)OC(C)C)C1c1cccc(C#N)c1` (stereo unspecified), for which the growth was 93.3% (inactive). The same measure, in the same setting: for `CC1(C)CC[C@]23CC[C@]4(C)[C@H](CC[C@@H]5[C@@]6(C)CC[C@H](NCO)C(C)(C)[C@@H]6CC[C@]54C)[C@H]2[C@H]1OC3` the value was 99.6% (inactive); for `COc1ccc(C(=NNS(=O)(=O)c2ccc(C)cc2)c2ccccc2)cc1OC`, 70.3% (inactive).

Turning to `COc1cccc2c1C=CC1(O2)Oc2cccc(OC)c2C=C1C` (stereo unspecified), the growth was 13.1% (inactive). The same measure, in the same setting: for `Cc1csc(/N=C(N)/N=C(\N)c2cccnc2)n1` the value was 40.2% (inactive); for `Cc1ccc(/C=N/Nc2nc(Nc3ccccc3)nc(Nc3ccc(S(N)(=O)=O)cc3)n2)cc1`, 91.3% (inactive). Same read-out and setting: the value for `CCCC[n+]1ccc(SCC(=O)n2ccc3ccccc32)c2ccccc21` was 77.7% (inactive); that for `O=[N+]([O-])c1ccc(NC(=S)NNC(=S)Nc2ccc(Br)cc2)cc1` was 48.5% (inactive); that for `CCOP(=O)(OCC)OC[C@]12CCC(C)(C)CC1C1=CC[C@@H]3[C@@]4(C)CCCNC(C)(C)[C@@H]4CC[C@@]3(C)[C@]1(C)CC2` (stereo partly specified) was 90.5% (inactive).
